Assay results as given in article PMC7862700, “An all-to-all approach to the identification of sequence-specific readers for epigenetic DNA modifications on cytosine”.

Legend:
Assay in all cases: DAPPL (digital affinity profiling via proximity ligation, sequencing); 10 mM Tris-HCl pH 7.5, 50 mM NaCl, 1 mM DTT, 4% glycerol, room temperature, 30 min; GST-TFs on glutathione beads, 16-mer random dsDNA library, 0.1% formaldehyde crosslink after washing; high values mean tight binding
FEV = target: T1, FEV (Homo sapiens, UniProt Q99581 1-238); conditions: protein: recombinant; tags: N-terminal GST; dsDNA, one strand shown
T1 sequence: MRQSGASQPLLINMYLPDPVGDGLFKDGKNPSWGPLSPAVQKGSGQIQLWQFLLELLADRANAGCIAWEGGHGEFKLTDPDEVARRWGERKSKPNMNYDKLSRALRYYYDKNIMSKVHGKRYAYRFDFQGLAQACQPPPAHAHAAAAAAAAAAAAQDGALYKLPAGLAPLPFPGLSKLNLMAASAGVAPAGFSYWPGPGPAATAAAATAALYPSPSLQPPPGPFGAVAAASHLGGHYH
How it was run: (§1)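 Binding signal is each hexamer's read frequency for a factor divided by its frequency in the tag-only sample. The factors were GST-fused human transcription factors from yeast, captured on glutathione beads, DNA-barcoded and pooled with that sample. Pools were incubated with 200 nmole of a random double-stranded 16-mer DNA library in Tris/NaCl/DTT/glycerol buffer at room temperature for 30 min, then washed, crosslinked with 0.1% formaldehyde, proximity-ligated with BsaI/T4 ligase (1 h, 37 °C), PCR-amplified and sequenced on an Illumina NextSeq500.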

ETV5 = ETV5 (Homo sapiens, UniProt P41161 1-510); conditions: protein: recombinant; tags: N-terminal GST; dsDNA, one strand shown
How it was run: as §1

HSF1 = HSF1 (Homo sapiens, UniProt Q00613 1-529); conditions: protein: recombinant; tags: N-terminal GST; chain copies: 3; dsDNA, one strand shown
How it was run: as §1

SPIC = target: T2, SPIC (Homo sapiens, UniProt Q8N5J4 1-248); conditions: protein: recombinant; tags: N-terminal GST; dsDNA, one strand shown
T2 sequence: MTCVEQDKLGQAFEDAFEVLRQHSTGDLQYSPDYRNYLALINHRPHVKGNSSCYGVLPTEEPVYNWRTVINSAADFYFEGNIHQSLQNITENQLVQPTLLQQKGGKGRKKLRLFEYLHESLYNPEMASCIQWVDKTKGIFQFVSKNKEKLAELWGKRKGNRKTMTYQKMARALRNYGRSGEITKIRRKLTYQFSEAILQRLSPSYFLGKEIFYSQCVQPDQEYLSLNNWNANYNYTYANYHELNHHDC
How it was run: as §1

ELF4 = ELF4 (Homo sapiens, UniProt Q99607 1-663); conditions: protein: recombinant; tags: N-terminal GST; dsDNA, one strand shown
How it was run: as §1

ELK4 = target: T3, ELK4 (Homo sapiens, UniProt P28324-2 1-405); conditions: protein: recombinant; tags: N-terminal GST; dsDNA, one strand shown
T3 sequence: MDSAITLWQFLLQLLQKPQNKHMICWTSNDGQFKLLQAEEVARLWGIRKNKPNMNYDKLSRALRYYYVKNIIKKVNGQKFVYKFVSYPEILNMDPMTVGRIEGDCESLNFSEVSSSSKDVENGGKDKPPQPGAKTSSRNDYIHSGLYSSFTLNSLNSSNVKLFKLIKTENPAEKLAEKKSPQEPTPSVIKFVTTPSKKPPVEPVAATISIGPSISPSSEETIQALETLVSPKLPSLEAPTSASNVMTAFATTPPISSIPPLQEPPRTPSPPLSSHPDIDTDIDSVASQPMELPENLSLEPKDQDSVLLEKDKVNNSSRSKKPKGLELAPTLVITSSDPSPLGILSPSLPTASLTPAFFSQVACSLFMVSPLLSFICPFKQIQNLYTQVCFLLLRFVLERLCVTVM
How it was run: as §1

ETV2 = target: T4, ETV2 (Homo sapiens, UniProt O00321 1-342); conditions: protein: recombinant; tags: N-terminal GST; dsDNA, one strand shown
T4 sequence: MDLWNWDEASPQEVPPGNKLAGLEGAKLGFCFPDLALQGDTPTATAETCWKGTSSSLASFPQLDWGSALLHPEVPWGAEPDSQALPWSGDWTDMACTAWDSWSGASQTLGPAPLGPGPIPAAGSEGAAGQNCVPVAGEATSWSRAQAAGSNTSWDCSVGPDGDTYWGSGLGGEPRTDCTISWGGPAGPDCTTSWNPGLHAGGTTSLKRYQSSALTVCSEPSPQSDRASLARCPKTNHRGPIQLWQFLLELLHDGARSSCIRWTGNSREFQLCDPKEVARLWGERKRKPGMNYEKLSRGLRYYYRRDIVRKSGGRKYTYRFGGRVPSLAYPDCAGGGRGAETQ
How it was run: as §1

ELF3 = target: T5, ELF3 (Homo sapiens, UniProt P78545 1-371); conditions: protein: recombinant; tags: N-terminal GST; dsDNA, one strand shown
T5 sequence: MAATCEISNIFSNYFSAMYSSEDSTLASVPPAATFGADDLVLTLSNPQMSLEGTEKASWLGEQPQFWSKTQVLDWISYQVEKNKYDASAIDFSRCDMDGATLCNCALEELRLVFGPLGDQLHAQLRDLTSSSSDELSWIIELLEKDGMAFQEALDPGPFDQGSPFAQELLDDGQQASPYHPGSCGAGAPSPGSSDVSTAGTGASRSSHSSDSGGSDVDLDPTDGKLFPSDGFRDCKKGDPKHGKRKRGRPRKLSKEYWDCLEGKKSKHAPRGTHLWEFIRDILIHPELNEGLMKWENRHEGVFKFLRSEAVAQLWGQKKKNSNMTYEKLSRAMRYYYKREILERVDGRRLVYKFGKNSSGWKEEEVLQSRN
How it was run: as §1

CRX = CRX (Homo sapiens, UniProt O43186 1-299); conditions: protein: recombinant; tags: N-terminal GST; dsDNA, one strand shown
How it was run: as §1

ETV1 = ETV1 (Homo sapiens, UniProt P50549 1-477); conditions: protein: recombinant; tags: N-terminal GST; dsDNA, one strand shown
How it was run: as §1

ERF = target: T6, ERF (Homo sapiens, UniProt P50548 1-548); conditions: protein: recombinant; tags: N-terminal GST; dsDNA, one strand shown
T6 sequence: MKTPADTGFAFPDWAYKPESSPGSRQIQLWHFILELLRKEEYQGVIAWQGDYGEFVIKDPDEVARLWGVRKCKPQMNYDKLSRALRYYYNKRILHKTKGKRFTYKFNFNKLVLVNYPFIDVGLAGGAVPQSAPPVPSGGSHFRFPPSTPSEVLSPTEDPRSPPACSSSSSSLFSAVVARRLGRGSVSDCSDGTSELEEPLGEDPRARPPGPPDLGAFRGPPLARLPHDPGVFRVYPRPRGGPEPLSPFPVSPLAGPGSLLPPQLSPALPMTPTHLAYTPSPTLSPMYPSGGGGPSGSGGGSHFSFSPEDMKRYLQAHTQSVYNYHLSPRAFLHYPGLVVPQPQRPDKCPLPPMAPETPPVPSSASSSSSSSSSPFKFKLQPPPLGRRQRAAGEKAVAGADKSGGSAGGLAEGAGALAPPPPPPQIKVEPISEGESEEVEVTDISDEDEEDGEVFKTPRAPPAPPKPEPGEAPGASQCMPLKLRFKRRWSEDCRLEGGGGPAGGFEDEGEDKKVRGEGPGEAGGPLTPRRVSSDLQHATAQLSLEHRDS
How it was run: as §1

ETV3L = target: T7, ETV3L (Homo sapiens, UniProt Q6ZN32 1-361); conditions: protein: recombinant; tags: N-terminal GST; dsDNA, one strand shown
T7 sequence: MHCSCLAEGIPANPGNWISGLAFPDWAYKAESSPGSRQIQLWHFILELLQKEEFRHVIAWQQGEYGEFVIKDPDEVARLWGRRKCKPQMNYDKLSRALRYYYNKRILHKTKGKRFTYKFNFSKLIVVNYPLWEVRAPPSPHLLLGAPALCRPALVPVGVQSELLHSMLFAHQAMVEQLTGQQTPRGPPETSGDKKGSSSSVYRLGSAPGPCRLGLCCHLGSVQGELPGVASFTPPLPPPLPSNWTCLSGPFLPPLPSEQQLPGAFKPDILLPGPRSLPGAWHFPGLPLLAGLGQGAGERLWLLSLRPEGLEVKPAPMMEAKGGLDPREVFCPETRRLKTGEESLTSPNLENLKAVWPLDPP
How it was run: as §1

ETS2 = target: T8, ETS2 (Homo sapiens, UniProt P15036 1-469); conditions: protein: recombinant; tags: N-terminal GST; dsDNA, one strand shown
T8 sequence: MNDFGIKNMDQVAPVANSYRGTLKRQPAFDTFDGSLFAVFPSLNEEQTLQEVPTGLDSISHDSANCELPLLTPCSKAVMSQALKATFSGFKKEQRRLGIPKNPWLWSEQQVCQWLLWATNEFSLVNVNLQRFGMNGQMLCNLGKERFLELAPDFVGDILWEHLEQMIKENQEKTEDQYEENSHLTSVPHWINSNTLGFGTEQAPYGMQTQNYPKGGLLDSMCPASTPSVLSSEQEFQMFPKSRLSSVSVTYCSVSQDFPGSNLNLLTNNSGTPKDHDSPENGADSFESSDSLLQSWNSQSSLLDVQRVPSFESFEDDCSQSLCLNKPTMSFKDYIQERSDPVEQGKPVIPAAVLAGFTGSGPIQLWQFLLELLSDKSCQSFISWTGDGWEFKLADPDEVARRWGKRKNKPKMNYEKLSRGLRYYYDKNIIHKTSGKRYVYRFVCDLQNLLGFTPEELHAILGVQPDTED
How it was run: as §1

SPDEF = target: T9, SPDEF (Homo sapiens, UniProt O95238 1-335); conditions: protein: recombinant; tags: N-terminal GST; dsDNA, one strand shown
T9 sequence: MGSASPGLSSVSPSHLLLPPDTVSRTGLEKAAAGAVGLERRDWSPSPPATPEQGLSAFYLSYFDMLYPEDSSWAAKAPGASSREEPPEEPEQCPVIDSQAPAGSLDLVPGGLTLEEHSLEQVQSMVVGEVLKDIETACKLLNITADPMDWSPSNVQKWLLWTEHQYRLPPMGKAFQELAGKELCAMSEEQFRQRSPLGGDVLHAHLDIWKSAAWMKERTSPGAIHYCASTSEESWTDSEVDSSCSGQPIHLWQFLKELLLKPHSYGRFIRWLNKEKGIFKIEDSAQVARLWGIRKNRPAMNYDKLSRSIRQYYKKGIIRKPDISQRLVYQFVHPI
How it was run: as §1

ETV7 = target: T10, ETV7 (Homo sapiens, UniProt Q9Y603 1-341); conditions: protein: recombinant; tags: N-terminal GST; dsDNA, one strand shown
T10 sequence: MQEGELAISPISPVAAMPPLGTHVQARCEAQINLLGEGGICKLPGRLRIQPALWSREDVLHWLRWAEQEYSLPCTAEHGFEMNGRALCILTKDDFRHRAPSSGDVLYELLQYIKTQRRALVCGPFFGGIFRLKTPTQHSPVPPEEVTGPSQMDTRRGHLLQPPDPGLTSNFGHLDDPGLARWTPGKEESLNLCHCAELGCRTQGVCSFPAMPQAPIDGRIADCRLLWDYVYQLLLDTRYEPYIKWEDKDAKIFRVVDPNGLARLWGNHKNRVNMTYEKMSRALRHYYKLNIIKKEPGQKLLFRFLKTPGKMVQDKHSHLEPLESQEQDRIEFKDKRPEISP
How it was run: as §1

ELF5 = target: T11, ELF5 (Homo sapiens, UniProt Q9UKW6-2 1-255); conditions: protein: recombinant; tags: N-terminal GST; dsDNA, one strand shown
T11 sequence: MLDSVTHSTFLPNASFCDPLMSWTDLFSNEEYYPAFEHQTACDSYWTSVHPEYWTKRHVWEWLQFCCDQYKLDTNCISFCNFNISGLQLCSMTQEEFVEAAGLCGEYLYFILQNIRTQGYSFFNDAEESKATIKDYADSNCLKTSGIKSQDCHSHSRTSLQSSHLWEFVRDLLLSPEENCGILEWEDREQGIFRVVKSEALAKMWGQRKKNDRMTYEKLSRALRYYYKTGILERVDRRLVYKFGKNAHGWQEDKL
How it was run: as §1

ETV3 = target: T12, ETV3 (Homo sapiens, UniProt P41162-2 1-143); conditions: protein: recombinant; tags: N-terminal GST; dsDNA, one strand shown
T12 sequence: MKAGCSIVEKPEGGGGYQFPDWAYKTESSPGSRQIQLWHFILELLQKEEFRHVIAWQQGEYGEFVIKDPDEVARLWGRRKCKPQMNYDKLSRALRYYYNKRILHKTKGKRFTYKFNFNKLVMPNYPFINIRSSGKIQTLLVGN
How it was run: as §1

ETV6 = ETV6 (Homo sapiens, UniProt P41212 1-452); conditions: protein: recombinant; tags: N-terminal GST; dsDNA, one strand shown
How it was run: as §1

ELF4, sequence (Q99607 whole entry): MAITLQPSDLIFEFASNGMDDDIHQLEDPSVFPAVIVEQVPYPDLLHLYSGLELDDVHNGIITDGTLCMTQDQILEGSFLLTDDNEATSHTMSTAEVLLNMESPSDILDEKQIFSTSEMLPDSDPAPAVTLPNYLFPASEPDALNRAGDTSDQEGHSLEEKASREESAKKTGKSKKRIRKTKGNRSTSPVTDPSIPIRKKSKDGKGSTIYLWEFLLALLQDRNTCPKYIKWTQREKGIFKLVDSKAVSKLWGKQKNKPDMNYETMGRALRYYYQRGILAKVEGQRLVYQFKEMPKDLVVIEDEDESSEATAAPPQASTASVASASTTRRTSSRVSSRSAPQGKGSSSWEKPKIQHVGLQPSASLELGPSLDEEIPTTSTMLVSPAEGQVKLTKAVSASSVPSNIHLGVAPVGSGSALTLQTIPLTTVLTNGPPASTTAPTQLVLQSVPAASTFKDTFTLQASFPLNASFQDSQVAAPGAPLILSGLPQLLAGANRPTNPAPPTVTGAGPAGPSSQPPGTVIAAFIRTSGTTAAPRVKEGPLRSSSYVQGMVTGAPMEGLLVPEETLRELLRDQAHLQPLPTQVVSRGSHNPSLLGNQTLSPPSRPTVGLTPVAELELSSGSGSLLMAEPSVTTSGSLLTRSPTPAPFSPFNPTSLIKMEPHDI
HSF1, sequence (Q00613 whole entry): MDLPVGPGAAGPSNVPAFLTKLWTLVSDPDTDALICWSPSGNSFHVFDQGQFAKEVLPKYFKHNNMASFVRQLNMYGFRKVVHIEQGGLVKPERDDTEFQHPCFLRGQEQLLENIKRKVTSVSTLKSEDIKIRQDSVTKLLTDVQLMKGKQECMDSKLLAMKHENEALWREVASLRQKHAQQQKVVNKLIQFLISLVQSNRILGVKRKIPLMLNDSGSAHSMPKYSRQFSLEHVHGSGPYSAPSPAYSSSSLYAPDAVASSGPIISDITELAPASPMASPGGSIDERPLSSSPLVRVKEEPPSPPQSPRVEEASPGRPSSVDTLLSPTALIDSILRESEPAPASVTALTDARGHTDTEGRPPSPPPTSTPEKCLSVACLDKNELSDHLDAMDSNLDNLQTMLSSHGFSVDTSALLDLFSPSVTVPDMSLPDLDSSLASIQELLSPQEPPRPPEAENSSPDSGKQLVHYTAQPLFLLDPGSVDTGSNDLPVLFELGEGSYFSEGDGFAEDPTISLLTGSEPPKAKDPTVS
ETV6, sequence (P41212 whole entry): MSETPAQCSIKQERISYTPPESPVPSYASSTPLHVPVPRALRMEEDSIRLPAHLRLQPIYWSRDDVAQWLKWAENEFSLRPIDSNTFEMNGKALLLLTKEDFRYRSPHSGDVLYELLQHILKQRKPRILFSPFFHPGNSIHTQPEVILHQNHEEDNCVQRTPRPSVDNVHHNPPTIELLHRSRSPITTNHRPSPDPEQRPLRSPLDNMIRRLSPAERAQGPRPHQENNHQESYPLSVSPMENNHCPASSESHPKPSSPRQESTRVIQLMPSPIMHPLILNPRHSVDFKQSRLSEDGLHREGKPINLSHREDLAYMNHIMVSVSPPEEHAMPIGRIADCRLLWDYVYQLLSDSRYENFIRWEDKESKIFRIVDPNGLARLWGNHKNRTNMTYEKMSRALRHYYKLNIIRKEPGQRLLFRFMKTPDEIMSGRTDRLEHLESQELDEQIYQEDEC
CRX, sequence (O43186 whole entry): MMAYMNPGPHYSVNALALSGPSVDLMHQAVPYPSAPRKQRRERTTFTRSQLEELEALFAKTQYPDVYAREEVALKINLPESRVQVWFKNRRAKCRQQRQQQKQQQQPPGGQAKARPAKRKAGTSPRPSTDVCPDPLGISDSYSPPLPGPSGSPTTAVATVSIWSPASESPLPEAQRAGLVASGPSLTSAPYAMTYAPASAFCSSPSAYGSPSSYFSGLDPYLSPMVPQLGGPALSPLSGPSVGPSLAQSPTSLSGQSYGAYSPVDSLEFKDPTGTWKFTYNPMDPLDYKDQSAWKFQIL
ETV5, sequence (P41161 whole entry): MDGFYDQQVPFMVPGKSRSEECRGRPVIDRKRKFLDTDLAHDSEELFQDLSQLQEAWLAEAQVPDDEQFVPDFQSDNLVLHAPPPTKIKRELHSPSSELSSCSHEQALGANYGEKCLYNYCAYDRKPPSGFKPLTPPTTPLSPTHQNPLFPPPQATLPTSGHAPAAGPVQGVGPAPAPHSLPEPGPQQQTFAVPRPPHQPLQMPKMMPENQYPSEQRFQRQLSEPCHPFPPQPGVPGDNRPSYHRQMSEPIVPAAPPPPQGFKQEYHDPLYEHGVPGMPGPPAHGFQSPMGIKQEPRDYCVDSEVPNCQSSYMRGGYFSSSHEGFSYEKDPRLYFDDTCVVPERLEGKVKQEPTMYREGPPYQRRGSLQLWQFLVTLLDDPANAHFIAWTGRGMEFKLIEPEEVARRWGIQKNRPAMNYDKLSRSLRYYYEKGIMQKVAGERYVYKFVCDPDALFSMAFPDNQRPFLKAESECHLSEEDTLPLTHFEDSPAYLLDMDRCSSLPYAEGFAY
ETV1, sequence (P50549 whole entry): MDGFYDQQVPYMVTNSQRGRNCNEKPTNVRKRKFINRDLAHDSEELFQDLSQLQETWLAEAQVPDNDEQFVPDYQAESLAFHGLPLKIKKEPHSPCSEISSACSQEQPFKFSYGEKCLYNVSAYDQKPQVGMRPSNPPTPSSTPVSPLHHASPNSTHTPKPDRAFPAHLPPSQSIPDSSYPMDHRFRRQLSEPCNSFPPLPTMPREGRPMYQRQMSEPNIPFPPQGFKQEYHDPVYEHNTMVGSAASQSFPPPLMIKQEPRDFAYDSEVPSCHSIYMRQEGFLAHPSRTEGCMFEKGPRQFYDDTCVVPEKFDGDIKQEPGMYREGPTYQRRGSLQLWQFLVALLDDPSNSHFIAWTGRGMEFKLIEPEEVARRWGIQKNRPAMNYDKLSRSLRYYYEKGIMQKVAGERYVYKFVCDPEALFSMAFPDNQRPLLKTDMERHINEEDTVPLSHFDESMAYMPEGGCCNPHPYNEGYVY

GTGGCT
binding signal (FEV): 1.19 fold enrichment (6-mer frequency, TF over GST control) | binding signal (ETV5): 1.13 fold enrichment (6-mer frequency, TF over GST control) | binding signal (HSF1): 1.05 fold enrichment (6-mer frequency, TF over GST control) | binding signal (SPIC): 1.23 fold enrichment (6-mer frequency, TF over GST control) | binding signal (ELF4): 1.1 fold enrichment (6-mer frequency, TF over GST control) | binding signal (ELK4): 1.31 fold enrichment (6-mer frequency, TF over GST control) | binding signal (ETV2): 1.17 fold enrichment (6-mer frequency, TF over GST control) | binding signal (ELF3): 1.26 fold enrichment (6-mer frequency, TF over GST control) | binding signal (CRX): 1.18 fold enrichment (6-mer frequency, TF over GST control) | binding signal (ETV1): 1.19 fold enrichment (6-mer frequency, TF over GST control) | binding signal (ERF): 1.18 fold enrichment (6-mer frequency, TF over GST control) | binding signal (ETV3L): 1.07 fold enrichment (6-mer frequency, TF over GST control) | binding signal (ETS2): 1.14 fold enrichment (6-mer frequency, TF over GST control) | binding signal (SPDEF): 1.03 fold enrichment (6-mer frequency, TF over GST control) | binding signal (ETV7): 1.1 fold enrichment (6-mer frequency, TF over GST control) | binding signal (ELF5): 1.03 fold enrichment (6-mer frequency, TF over GST control) | binding signal (ETV3): 1.12 fold enrichment (6-mer frequency, TF over GST control) | binding signal (ETV6): 1.07 fold enrichment (6-mer frequency, TF over GST control)
